Assay results reported in PubChem BioAssay AID1159580 (chemical genetic matrix, 2015).
Out of some 5,500 compounds screened, about 2,000 (36%) were called active. Inconclusive results (about 18%) are left out. Rule as the data show it: active = normalized growth mostly below about 0.91 (no sharp cut-off); inconclusive = no clear call, values can overlap the other calls; inactive = mostly above about 0.92. The list shows a part of the results.

Assay: chemical genetic growth profiling, strain panel (AID 1159580);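 also: tested at 20 µM; growth read once vehicle control cultures reached saturation at 30 °C; 1 = growth at the plate median or of vehicle wells; lower values mean less growth of the strain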
Conditions: S. cerevisiae deletion strains, growth OD

Measured: normalized growth

CC(=O)N[C@H](C(=O)O)C(C)(C)SN=O
inactive: locus YAL013W, strain DEP1, active compounds read low 1.01 | locus YAL040C, strain CLN3, active compounds read low 1.01 | locus YCL061C, strain MRC1 (second series), active compounds read low 1.01 | locus YDR363W, strain ESC2, active compounds read low 0.989 | locus YER002W, strain NOP16, active compounds read low 1.01 | locus YGR078C, strain PAC10, active compounds read low 1.02 | locus YGR229C, strain SMI1, active compounds read low 1 | locus YMR307W, strain GAS1, active compounds read low 0.987 | locus YNL128W, strain TEP1, active compounds read low 0.998 | locus YNL153C, strain GIM3, active compounds read low 1.02 | locus YNL175C, strain NOP13, active compounds read low 1.01 | locus YNL197C, strain WHI3, active compounds read low 1.01 | locus YNL224C, strain SQS1, active compounds read low 1.02 | locus YNL322C, strain KRE1, active compounds read low 1.01 | locus YOR083W, strain WHI5 (second series), active compounds read low 1.02 | locus YPL241C, strain CIN2, active compounds read low 1.01
